Assay type in all cases: functional
The target of test [1] is Solute carrier family 2, facilitated glucose transporter member 1 (Homo sapiens) (UniProt P11166). Put plainly: ST_JUDE_LEISH: Cytotoxicity at 2uM final concentration against transgenic Leishmania Mexicana promastigotes LmGLUT1 that are glucose transport deficient and complemented with the human glucose transporter GLUT1. Activity is measured by DNA content using SYBR green in vitro.

The target of test [2] is Hexose transporter 1 (Plasmodium falciparum) (UniProt O97467). Put plainly: ST_JUDE_LEISH: Cytotoxicity at 2uM final concentration against transgenic Leishmania Mexicana promastigotes LmPfHT that are glucose transport deficient and complemented with the Plasmodium falciparum hexose transporter. Activity is measured by DNA content using SYBR green in vitro.
The target in test [3] is Glucose transporter (Leishmania mexicana) (UniProt O61059). Put plainly: ST_JUDE_LEISH: Cytotoxicity at 2uM final concentration against transgenic Leishmania Mexicana promastigotes LmGT2 that are glucose transport deficient and complemented with the L. Mexicana glucose transporter 2. Activity is measured by DNA content using SYBR green in vitro.

Each structure is given as a SMILES string.

Chain of Solute carrier family 2, facilitated glucose transporter member 1 (Homo sapiens) (P11166 whole entry): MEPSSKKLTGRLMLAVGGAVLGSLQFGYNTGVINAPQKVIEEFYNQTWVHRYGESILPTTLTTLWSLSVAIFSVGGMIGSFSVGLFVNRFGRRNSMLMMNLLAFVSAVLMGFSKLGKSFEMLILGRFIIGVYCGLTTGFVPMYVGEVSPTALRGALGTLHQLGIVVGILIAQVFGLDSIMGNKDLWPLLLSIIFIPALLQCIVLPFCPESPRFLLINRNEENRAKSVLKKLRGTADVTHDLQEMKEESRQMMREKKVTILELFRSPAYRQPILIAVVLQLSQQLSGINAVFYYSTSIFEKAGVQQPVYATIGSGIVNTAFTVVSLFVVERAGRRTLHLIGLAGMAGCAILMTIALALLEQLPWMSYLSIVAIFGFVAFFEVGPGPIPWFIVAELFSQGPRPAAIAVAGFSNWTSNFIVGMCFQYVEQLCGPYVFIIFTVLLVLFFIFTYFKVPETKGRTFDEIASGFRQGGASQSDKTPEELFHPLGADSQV

With `CCN(CC)CCCC(C)Nc1ccnc2[nH]c3ccccc3c12` (stereo not given), the inhibition (usually the drop in the measured response relative to a control, in per cent) in test [1] was determined as 6.4%; in test [2] it was 6.62%; in test [3], 4.63%.

In the case of `CS(=O)(=O)Cc1cccc(Nc2ncc(Cl)c(Nc3cccnc3C(N)=O)n2)c1`, the inhibition stood at 11.5% in test [1], 12.6% in test [2] and 15.6% in test [3].

As to `Cc1cc(C(=O)Nc2ccc3c(c2)CCN3C2CCN(Cc3ccc(O)cc3)C2)no1` (stereo not given), the inhibition in test [1] stood at 4.29%; in test [2], 5.39%; in test [3], 2.38%.

Consider `COC(=O)C1(NC(=O)c2ccc(-n3nc(C)c(-c4ccccc4)c3N)cc2)CCCC1`, for which the inhibition came to 2.04% in test [1], 2.33% in test [2] and 2.55% in test [3].

`CCOc1cc(Cc2cnc(N)nc2N)cc(OCC)c1OCCCCC(=O)OC`: the inhibition is 4.55% in test [1], 0.23% in test [2] and 0.19% in test [3].

In the case of `O=C(/C=C/c1ccc(Cl)c(Cl)c1)NCCCCCCN1CCN(C(=O)Nc2cc(Cl)nc(Cl)c2)CC1`, the inhibition worked out at 2.96% in test [1], 2.93% in test [2] and 2.49% in test [3].

With `COc1ccc(NC(C)C(=O)Nc2ccc(Br)cc2)cc1S(=O)(=O)N1CCCCC1` (stereo not given), the inhibition in test [1] is -1%; in test [2] it was 1.34%; in test [3], 1.93%.

With `COc1ccc2nccc([C@@H](O)CN3CCC(NC(=O)c4cc5c(Cl)cc(Cl)cc5[nH]4)CC3)c2c1`, the inhibition in test [1] amounted to 5.68%; in test [2], 7.48%; in test [3] it was 0.08%.

For `COc1ccc(OC)c(Cc2c(C)nc3nc(N)nc(N)c3c2C)c1`, the inhibition in test [1] was -0.27%; in test [2], 0.88%; in test [3], -3.07%.

Take `Cc1cccc(-c2ccc3c(c2)CC(NCc2cccc(-n4ccnc4)c2)C3)c1` (stereo not given): the inhibition in test [1] was found to be 31.8%; in test [2], 41.4%; in test [3], 26.6%.

For the compound `Cc1nc(-c2ccc(C#N)cc2)sc1C(=O)NCCCCN1CCC(c2ccc3c(c2OCCO)CCCC3)CC1`, the inhibition in test [1] was 6.87%; in test [2], 6.02%; in test [3], 3.7%.

`CC(C)C[C@H](NC(=O)c1cc2ccccc2s1)C(=O)N[C@H]1CCN(Cc2ccc(OC3CCN(C)C3)c(Cl)c2)C1` (stereo not given in full): the results for the inhibition in test [1], in test [2] and in test [3] were 1.48%, 2.37% and -0.19%, respectively.

Consider `NC(=O)c1cccc(Nc2nccc(Nc3ccc(Oc4ccc5ccccc5c4)cc3)n2)c1`, for which the inhibition was found to be 5.67% in test [1], 4.45% in test [2] and 0.97% in test [3].

In the case of `O=S(=O)(NCCN1CCCC1)c1ccc(-c2ccc(CN3Cc4ccccc4C3)cc2)s1`, the inhibition in test [1] was -0.63%; in test [2], -0.5%; in test [3], -2.59%.

With `Cc1ccc(F)c(C(=O)Nc2cccc(-c3nn4ccccc4c3-c3ccnc(Nc4cccc(F)c4)n3)c2)c1F`, the results for the inhibition in test [1], in test [2] and in test [3] were 9.44%, 8.92% and 6.93%, respectively.

For the compound `COc1ccc(CNC2Cc3ccccc3C2)cc1-c1ccc(S(=O)(=O)NCCN2CCCC2)cc1`, the results for the inhibition in test [1], in test [2] and in test [3] were 3.15%, 1.44% and -2.73%, respectively.

Regarding `Cc1ccc(CNC(=O)[C@H](Cc2ccccc2)Nc2ccnc(NCC3CCCCC3)n2)cc1`, the inhibition in test [1] came to 7.85%; in test [2], 4.83%; in test [3], 3.01%.

Take `Cc1cc2nc(-c3ccc(/C=C/C(=O)NC4CCCCC4)cc3)[nH]c2cc1C`: the inhibition stood at 0.61% in test [1], 1.82% in test [2] and 1.51% in test [3].

As for `CC(C)(C)c1nn(-c2ccc(Cl)cc2)c2[nH]c(=O)c(CNCc3cccs3)cc12`, the values for the inhibition in test [1], in test [2] and in test [3] were 3.3%, 3.24% and 2.34%, respectively.

For `COc1cc(NC(=O)c2sc(-c3ccc(Cl)cc3)cc2NC(=O)c2cccnc2)ccc1OCCN1CCCC1`, the inhibition in test [1] was 4.28%; in test [2], 4.76%; in test [3], 6.19%.

As to `Cc1cccc2c(/C=C/C(=O)NC3CCC(CCN4CCc5ccc(C#N)cc5CC4)CC3)c[nH]c12` (stereo not given), the inhibition in test [1] came out at 10.1%; in test [2] it was 8.44%; in test [3], 7.58%.

For `COc1ccc(-c2ccc(NC(=O)c3cccc(C#N)c3)cc2)cc1CN(C)C`, the results for the inhibition in test [1], in test [2] and in test [3] were 1.28%, 0.34% and 0.41%, respectively.

Take `O=C(Nc1cccc2ccccc12)N1CCC(NS(=O)(=O)c2cccc(C(F)(F)F)c2)CC1`: the values for the inhibition in test [1], in test [2] and in test [3] were 0.57%, 0.62% and 0.91%, respectively.

With `Cc1cc(NCCCCCCN)nc(Nc2ccc(Cl)cc2)n1`, the inhibition in test [1] was 5.87%; in test [2], 5.27%; in test [3] it was -0.67%.

As for `CCN(CC)S(=O)(=O)c1ccc(Cl)c(C(=O)Nc2ccc3nc(C)sc3c2)c1`, the results for the inhibition in test [1], in test [2] and in test [3] were -2.24%, -0.92% and -1.58%, respectively.

As for `CC(C)(Oc1c(C2CCN(CCCCNC(=O)c3ccc(-c4ccc(C#N)cc4)cc3)CC2)ccc2c1CCCC2)C(N)=O`, the values for the inhibition in test [1], in test [2] and in test [3] were 0.07%, 0.7% and -1.31%, respectively.

As to `COc1ccc(NC(=O)[C@H](CC(C)C)Nc2cc(C)nc(NCc3cccc(C)c3)n2)cc1`, the inhibition in test [1] was 9.89%; in test [2] it was 9.82%; in test [3], 7.22%.

For the compound `CC(C)c1ccc(NC(=O)c2cccc(CN3CCCN(CC4CCCCC4)CC3)c2)cc1`, the inhibition in test [1] turned out to be 11.7%; in test [2], 7.21%; in test [3], 9.65%.

Regarding `Cc1cc(NC(=O)c2ccco2)ccc1OC1CCN(Cc2ccc(F)cc2)C1` (stereo not given), the inhibition in test [1] amounted to 0.1%; in test [2], 0.21%; in test [3], 0.41%.

`CC(C)CC(NC(=O)c1ccc(F)cc1)C(=O)N[C@H](/C=N/N1CCNC1=O)CC(C)C` (stereo not given in full): the inhibition in test [1] turned out to be 3.16%; in test [2], 4.41%; in test [3], 3.66%.

For `Nc1cccc(CNCc2cccc(-c3csc(-c4nc5ccccc5[nH]4)c3)c2)c1`, the inhibition is 2.32% in test [1], 2.29% in test [2] and 1.68% in test [3].

In the case of `CC(=O)CSC(C=Cc1ccc(N(C)C)cc1)=Nc1ccccc1`, the inhibition in test [1] stood at 85.4%; in test [2], 83.3%; in test [3], 63.3%.

With `COc1cc(N(C)Cc2cnc3nc(N)nc(N)c3n2)cc(OC)c1OC`, the inhibition in test [1] was found to be 4.09%; in test [2], 3.84%; in test [3] it was 3.15%.

Take `N=C(N)NC(=O)Nc1ccc(Cl)c([N+](=O)[O-])c1`: the inhibition is 0.49% in test [1], 0.63% in test [2] and 0.37% in test [3].

For the compound `CCc1ccc(CN2CCC(C(=O)Nc3ccc(-c4nc5ccccc5[nH]4)cc3)CC2)o1`, the inhibition worked out at 31.6% in test [1], 39.6% in test [2] and 25.7% in test [3].

For the origin of these results see ChEMBL document CHEMBL3433997, “St. Jude Leishmania screening dataset” (2016).
